# Reference: PubChem BioAssay (NCATS)
# Values joined by “and” are separate entries in the source; they are usually repeats but may differ in a detail not shown here. Equal entries are not always repeated. Results filed as inconclusive are left out. Unmarked numbers belong to inactive results. The call rests on the fitted dose curve; in most records, active means well fitted activation curve with a large enough effect; inconclusive means small, poorly fitted or top-dose-only effect; inactive means no such curve, though single readings can be large or run the other way.
# Target: Cellular tumor antigen p53 (Homo sapiens) (UniProt P04637)
# Experiment: Primary qHTS for small molecule compounds that upregulate eGFP-tagged delta133p53alpha (in N-terminal) cells. (AID 2060322);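 further: series mostly up to about 56 µM; 0% = DMSO vehicle and 100% = reference activator; nearly all actives have a fitted effect of over 75% in size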
# Details: NCI-H358 eGFP-delta133p53alpha fluorescence, 24 h; activation: hits give high values
# Method in brief: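 NCI-H358 cells pre-induced 24 h with 10 ng/ml doxycycline to express N-terminal eGFP-delta133p53alpha, then dosed 24 h at 37C without doxycycline; fixed, Hoechst-stained, GFP intensity by laser scanning cytometry, normalized to DMSO (0%) and 57.5 uM 5-azacytidine (100%).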
# Cellular tumor antigen p53 (Homo sapiens), sequence (P04637 whole entry, looked up): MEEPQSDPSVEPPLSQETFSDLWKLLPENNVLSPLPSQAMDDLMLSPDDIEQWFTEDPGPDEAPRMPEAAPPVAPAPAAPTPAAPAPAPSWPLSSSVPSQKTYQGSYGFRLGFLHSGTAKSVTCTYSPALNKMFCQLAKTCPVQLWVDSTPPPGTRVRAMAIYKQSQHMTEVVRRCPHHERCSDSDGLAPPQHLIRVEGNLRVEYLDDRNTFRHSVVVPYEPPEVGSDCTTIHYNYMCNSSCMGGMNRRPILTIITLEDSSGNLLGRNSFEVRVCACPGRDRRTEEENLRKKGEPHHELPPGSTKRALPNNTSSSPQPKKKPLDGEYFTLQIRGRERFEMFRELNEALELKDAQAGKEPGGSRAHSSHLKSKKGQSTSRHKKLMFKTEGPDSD
row,SMILES,activation
1,Cc1ccsc1/C=C/C1=NCCCN1C,-2.51%
2,NCCNc1cccc2ccccc12,24.3%
3,CC(=O)N1CCN(c2ccc(OCc3nn(C)c(C)c3-c3cccc4c(CCCOc5cccc6ccccc56)c(C(=O)O)n(Cc5cccnc5)c34)cc2)CC1,22.3%
4,O=C(C=Cc1c(C(=O)O)[nH]c2cc(Cl)cc(Cl)c12)Nc1ccccc1,33.2%
5,Cc1nc2n(c(=O)c1CCN1CCC(c3noc4cc(F)ccc34)CC1)CCCC2,2.45% and 8.37%
6,CC(=O)O[C@@H]1CC2C3CCc4cc(OC(=O)c5ccccc5)ccc4C3CCC2(C)[C@H]1OC(C)=O (some centres undefined),6.21%
7,O=C(O)c1c(O)c(-c2ccccc2)nc2ccccc12,22%
8,C[C@@H]1C[C@H]2[C@@H]3CCC4=CC(=O)C=C[C@]4(C)[C@@]3(F)[C@@H](O)C[C@]2(C)[C@@]1(O)C(=O)COC(=O)c1ccncc1,-8.37%
9,C=CCSCC1Nc2cc(Cl)c(S(N)(=O)=O)cc2S(=O)(=O)N1 (centres undefined),-36.8%
10,NC(=O)NNc1ccccc1,0.565%
11,Cc1noc(NS(=O)(=O)c2ccc(N)cc2)c1C,9.21% and -0.487%
12,O=[N+]([O-])c1ccc(/C=N\O)o1,11.9%
13,N#CC(=C(O)c1ccc(Cl)cc1Cl)c1nc2cc(Cl)ccc2c(=O)[nH]1,7.18%
14,CCC(Cc1c(I)cc(I)c(N)c1I)C(=O)O (centres undefined),29.9%
